# Reference: paper PMC7862700, “An all-to-all approach to the identification of sequence-specific readers for epigenetic DNA modifications on cytosine”
# Assays:
# Assay in all cases: DAPPL (digital affinity profiling via proximity ligation, sequencing); 10 mM Tris-HCl pH 7.5, 50 mM NaCl, 1 mM DTT, 4% glycerol, room temperature, 30 min; GST-TFs on glutathione beads, 16-mer random dsDNA library, 0.1% formaldehyde crosslink after washing; high values mean tight binding
# [1] = biological target: T1, FLI1 (Homo sapiens, UniProt Q01543 1-452); settings: protein: recombinant; tags: N-terminal GST; dsDNA, one strand shown
# T1 sequence: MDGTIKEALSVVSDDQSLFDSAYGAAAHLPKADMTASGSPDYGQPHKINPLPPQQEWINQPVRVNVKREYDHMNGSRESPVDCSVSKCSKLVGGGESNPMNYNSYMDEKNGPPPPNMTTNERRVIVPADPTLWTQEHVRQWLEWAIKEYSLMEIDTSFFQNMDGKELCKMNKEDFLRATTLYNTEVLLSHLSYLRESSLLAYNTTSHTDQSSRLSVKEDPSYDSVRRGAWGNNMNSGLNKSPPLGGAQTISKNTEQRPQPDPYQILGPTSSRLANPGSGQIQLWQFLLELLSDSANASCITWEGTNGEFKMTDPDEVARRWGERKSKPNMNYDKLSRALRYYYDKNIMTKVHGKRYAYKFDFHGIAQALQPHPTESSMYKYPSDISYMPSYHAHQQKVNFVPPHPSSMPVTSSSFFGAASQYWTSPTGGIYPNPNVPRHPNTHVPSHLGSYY
# Method in brief: (§1)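 Binding signal is defined as a hexamer's read frequency for one factor over its frequency for the tag-only sample. To obtain reads, GST-fused human transcription factors were expressed in yeast, captured on glutathione beads, barcoded with DNA and pooled with that sample. Pools met 200 nmole of a 16-mer random double-stranded DNA library in Tris/NaCl/DTT/glycerol buffer for 30 min at room temperature before washing, 0.1% formaldehyde crosslinking, proximity ligation (BsaI/T4 ligase, 1 h, 37 °C), PCR and Illumina NextSeq500 sequencing.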
# [2] = biological target: T2, ELK1 (Homo sapiens, UniProt P19419 1-428); settings: protein: recombinant; tags: N-terminal GST; dsDNA, one strand shown
# T2 sequence: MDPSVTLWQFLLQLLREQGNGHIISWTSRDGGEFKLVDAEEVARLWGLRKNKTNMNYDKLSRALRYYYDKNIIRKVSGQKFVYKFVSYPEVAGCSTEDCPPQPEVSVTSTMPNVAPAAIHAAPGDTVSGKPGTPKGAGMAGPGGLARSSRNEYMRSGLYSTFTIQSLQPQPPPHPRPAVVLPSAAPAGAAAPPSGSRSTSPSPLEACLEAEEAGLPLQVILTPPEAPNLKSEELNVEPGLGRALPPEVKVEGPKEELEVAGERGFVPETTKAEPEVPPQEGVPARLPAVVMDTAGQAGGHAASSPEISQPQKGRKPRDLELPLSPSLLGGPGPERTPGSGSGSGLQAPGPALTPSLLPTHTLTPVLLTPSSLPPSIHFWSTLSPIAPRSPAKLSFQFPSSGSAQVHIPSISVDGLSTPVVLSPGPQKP
# Method in brief: as §1
# [3] = biological target: T3, GABPA (Homo sapiens, UniProt Q06546 1-454); settings: protein: recombinant; tags: N-terminal GST; dsDNA, one strand shown
# T3 sequence: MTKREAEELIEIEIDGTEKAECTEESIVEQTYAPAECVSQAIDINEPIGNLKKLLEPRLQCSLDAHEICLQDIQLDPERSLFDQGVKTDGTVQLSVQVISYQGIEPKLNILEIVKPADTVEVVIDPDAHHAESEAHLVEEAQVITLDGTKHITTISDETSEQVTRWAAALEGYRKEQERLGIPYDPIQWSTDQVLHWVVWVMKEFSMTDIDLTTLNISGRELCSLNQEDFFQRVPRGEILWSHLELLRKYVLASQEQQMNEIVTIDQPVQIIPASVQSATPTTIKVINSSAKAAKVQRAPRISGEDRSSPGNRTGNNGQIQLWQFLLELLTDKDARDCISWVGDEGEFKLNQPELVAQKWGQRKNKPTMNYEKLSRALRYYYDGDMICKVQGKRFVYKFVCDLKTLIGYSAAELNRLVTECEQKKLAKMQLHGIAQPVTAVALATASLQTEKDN
# Method in brief: as §1
# [4] = biological target: T4, ERG (Homo sapiens, UniProt P11308 1-479); settings: protein: recombinant; tags: N-terminal GST; dsDNA, one strand shown
# T4 sequence: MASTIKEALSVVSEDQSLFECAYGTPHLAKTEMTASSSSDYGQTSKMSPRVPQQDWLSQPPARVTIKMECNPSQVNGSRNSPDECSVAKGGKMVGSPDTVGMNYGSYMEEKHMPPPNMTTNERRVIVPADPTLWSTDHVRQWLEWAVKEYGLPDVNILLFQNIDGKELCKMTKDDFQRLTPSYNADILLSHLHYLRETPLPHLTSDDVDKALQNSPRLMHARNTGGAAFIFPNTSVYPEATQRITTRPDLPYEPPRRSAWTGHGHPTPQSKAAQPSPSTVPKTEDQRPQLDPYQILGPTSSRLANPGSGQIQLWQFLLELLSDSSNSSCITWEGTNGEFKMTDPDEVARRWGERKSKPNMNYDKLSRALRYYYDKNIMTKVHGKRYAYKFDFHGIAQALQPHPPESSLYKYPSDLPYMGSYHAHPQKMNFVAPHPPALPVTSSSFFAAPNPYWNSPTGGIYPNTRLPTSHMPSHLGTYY
# Method in brief: as §1
# [5] = biological target: ELF1 (Homo sapiens, UniProt P32519 1-619); settings: protein: recombinant; tags: N-terminal GST; dsDNA, one strand shown
# Chain of ELF1 (P32519 whole entry): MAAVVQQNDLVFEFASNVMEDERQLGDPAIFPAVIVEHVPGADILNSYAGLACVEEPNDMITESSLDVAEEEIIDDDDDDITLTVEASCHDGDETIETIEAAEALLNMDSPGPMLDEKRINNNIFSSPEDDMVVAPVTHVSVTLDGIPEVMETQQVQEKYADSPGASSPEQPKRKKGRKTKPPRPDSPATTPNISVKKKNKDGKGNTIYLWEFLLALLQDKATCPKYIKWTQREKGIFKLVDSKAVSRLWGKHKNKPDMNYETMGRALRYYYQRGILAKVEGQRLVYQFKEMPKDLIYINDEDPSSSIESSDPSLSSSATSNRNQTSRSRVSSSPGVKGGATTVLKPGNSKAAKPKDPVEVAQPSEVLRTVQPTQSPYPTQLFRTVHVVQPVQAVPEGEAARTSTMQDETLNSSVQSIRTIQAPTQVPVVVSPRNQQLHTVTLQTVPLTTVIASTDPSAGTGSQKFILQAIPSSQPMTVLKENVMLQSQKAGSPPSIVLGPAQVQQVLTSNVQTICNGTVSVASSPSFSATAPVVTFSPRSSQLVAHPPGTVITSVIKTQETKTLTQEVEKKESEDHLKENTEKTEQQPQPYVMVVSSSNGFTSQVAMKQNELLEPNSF
# Method in brief: as §1
# [6] = biological target: T5, EHF (Homo sapiens, UniProt Q9NZC4 1-300); settings: protein: recombinant; tags: N-terminal GST; dsDNA, one strand shown
# T5 sequence: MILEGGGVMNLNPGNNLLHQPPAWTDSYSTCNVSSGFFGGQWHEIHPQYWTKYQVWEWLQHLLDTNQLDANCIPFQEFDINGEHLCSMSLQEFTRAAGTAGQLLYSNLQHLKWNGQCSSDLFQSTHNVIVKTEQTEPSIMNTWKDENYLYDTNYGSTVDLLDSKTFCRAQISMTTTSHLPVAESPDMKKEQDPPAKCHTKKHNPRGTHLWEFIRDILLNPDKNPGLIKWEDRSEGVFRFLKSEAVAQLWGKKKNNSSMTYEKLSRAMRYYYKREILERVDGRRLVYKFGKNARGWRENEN
# Method in brief: as §1
# [7] = biological target: SPI1 (Homo sapiens, UniProt P17947 1-270); settings: protein: recombinant; tags: N-terminal GST; dsDNA, one strand shown
# Method in brief: as §1
# [8] = biological target: SPIB (Homo sapiens, UniProt Q01892 1-262); settings: protein: recombinant; tags: N-terminal GST; dsDNA, one strand shown
# Chain of SPIB (Q01892 whole entry): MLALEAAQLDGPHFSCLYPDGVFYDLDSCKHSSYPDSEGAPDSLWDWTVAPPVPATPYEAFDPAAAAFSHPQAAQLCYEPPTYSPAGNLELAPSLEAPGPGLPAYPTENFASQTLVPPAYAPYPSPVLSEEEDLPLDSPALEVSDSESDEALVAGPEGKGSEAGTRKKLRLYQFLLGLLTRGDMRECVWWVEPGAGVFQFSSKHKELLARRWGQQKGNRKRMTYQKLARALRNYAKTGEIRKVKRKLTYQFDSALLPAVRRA
# Method in brief: as §1
# [9] = biological target: T6, ELK3 (Homo sapiens, UniProt P41970 1-407); settings: protein: recombinant; tags: N-terminal GST; dsDNA, one strand shown
# T6 sequence: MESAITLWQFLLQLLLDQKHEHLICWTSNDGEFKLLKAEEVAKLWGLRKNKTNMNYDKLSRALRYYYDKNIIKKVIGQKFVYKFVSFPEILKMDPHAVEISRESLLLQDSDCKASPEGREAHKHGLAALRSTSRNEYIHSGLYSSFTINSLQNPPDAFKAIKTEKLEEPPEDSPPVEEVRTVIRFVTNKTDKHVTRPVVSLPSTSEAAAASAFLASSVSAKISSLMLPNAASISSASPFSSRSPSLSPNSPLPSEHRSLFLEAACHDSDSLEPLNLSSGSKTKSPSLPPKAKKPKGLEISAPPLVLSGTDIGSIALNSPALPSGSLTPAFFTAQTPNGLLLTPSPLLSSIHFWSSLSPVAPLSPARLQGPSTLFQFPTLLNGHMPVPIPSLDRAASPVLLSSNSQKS
# Method in brief: as §1
# [10] = biological target: T7, FEV (Homo sapiens, UniProt Q99581 1-238); settings: protein: recombinant; tags: N-terminal GST; dsDNA, one strand shown
# T7 sequence: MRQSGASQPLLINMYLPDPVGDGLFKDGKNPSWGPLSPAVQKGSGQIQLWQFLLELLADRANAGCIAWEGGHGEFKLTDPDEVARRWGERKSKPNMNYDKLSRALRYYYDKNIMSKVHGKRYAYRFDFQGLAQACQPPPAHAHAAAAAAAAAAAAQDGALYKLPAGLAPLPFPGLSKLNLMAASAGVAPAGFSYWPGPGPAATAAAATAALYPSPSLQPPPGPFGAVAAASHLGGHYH
# Method in brief: as §1
# [11] = biological target: ETV5 (Homo sapiens, UniProt P41161 1-510); settings: protein: recombinant; tags: N-terminal GST; dsDNA, one strand shown
# Chain of ETV5 (P41161 whole entry): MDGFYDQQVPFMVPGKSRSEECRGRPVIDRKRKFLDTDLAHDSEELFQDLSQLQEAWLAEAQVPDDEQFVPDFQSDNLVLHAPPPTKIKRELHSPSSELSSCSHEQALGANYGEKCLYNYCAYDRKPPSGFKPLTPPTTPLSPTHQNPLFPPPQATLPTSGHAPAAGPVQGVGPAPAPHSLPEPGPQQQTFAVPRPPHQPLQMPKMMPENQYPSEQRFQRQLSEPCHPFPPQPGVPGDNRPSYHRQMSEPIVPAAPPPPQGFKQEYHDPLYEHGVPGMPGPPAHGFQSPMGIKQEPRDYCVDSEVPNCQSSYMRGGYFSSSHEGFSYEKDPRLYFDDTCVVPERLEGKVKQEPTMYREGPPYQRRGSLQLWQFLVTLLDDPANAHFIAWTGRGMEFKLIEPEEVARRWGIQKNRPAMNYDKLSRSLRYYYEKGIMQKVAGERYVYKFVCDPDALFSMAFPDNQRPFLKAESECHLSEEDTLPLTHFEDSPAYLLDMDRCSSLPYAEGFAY
# Method in brief: as §1
# [12] = biological target: HSF1 (Homo sapiens, UniProt Q00613 1-529); settings: protein: recombinant; tags: N-terminal GST; chain copies: 3; dsDNA, one strand shown
# Chain of HSF1 (Q00613 whole entry): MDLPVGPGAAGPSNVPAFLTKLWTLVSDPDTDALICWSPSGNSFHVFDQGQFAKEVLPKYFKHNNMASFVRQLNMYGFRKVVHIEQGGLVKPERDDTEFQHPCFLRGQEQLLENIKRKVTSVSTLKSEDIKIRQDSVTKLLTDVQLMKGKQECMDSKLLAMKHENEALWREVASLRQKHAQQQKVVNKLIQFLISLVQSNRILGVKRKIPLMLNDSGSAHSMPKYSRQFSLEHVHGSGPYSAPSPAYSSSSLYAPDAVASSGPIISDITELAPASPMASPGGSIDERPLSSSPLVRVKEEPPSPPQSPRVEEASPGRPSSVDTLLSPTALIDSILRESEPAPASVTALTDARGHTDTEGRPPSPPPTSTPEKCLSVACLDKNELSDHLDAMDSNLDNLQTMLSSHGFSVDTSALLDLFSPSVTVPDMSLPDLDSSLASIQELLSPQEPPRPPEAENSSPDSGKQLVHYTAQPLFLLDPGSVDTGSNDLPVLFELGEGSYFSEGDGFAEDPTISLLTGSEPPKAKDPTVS
# Method in brief: as §1
# [13] = biological target: T8, SPIC (Homo sapiens, UniProt Q8N5J4 1-248); settings: protein: recombinant; tags: N-terminal GST; dsDNA, one strand shown
# T8 sequence: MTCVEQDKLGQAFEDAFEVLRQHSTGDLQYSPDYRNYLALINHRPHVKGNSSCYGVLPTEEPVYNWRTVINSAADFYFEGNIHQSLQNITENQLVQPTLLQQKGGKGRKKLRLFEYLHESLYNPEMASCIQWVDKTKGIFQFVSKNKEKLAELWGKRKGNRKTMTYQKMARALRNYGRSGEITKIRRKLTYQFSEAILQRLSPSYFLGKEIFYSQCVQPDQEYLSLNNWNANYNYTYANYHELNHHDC
# Method in brief: as §1
# [14] = biological target: ELF4 (Homo sapiens, UniProt Q99607 1-663); settings: protein: recombinant; tags: N-terminal GST; dsDNA, one strand shown
# Chain of ELF4 (Q99607 whole entry): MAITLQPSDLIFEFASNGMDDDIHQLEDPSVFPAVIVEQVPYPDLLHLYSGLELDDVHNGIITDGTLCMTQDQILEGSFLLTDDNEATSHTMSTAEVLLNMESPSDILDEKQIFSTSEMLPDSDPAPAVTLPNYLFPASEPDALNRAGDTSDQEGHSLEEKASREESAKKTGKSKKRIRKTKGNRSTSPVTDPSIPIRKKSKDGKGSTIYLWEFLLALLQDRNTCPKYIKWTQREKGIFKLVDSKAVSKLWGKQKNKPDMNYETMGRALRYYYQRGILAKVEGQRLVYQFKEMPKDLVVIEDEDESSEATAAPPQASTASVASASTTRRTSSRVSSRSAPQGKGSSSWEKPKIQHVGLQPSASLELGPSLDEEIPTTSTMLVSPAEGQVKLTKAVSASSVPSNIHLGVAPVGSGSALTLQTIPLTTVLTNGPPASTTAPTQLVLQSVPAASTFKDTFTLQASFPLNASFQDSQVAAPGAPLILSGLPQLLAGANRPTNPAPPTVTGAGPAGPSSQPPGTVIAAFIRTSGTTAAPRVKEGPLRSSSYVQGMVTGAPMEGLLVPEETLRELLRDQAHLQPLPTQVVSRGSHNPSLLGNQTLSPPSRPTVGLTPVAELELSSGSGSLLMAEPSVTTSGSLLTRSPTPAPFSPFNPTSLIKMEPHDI
# Method in brief: as §1
# [15] = biological target: T9, ELK4 (Homo sapiens, UniProt P28324-2 1-405); settings: protein: recombinant; tags: N-terminal GST; dsDNA, one strand shown
# T9 sequence: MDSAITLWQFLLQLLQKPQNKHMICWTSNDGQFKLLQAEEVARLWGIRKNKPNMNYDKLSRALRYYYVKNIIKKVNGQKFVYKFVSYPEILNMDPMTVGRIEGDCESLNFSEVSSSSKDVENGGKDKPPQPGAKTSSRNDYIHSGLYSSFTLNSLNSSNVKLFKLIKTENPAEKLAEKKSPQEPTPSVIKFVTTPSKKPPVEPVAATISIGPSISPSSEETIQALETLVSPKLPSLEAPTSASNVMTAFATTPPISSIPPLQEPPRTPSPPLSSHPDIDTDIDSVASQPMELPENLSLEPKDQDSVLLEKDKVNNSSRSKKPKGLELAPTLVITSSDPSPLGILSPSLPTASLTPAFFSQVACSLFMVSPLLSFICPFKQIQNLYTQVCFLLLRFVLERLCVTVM
# Method in brief: as §1
# [16] = biological target: T10, ETV2 (Homo sapiens, UniProt O00321 1-342); settings: protein: recombinant; tags: N-terminal GST; dsDNA, one strand shown
# T10 sequence: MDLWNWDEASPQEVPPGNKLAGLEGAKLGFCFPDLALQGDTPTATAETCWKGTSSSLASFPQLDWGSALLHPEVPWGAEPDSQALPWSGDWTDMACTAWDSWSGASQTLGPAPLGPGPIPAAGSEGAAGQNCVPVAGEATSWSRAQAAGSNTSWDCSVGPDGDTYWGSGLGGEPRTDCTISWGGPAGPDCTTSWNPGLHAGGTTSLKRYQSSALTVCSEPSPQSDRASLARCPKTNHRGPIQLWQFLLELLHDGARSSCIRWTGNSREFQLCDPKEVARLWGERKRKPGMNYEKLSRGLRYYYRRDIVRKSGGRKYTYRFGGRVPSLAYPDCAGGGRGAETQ
# Method in brief: as §1
# [17] = biological target: T11, ELF3 (Homo sapiens, UniProt P78545 1-371); settings: protein: recombinant; tags: N-terminal GST; dsDNA, one strand shown
# T11 sequence: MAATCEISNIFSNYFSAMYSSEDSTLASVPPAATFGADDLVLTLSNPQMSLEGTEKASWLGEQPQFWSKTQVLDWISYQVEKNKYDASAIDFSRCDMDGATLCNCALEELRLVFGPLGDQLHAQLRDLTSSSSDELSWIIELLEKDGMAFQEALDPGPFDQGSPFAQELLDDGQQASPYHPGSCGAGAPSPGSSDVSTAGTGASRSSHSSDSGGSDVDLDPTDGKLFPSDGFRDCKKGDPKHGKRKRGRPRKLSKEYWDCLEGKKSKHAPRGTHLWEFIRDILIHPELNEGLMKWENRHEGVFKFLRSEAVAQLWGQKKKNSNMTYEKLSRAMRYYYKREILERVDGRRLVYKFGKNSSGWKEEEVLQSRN
# Method in brief: as §1
# [18] = biological target: CRX (Homo sapiens, UniProt O43186 1-299); settings: protein: recombinant; tags: N-terminal GST; dsDNA, one strand shown
# Chain of CRX (O43186 whole entry): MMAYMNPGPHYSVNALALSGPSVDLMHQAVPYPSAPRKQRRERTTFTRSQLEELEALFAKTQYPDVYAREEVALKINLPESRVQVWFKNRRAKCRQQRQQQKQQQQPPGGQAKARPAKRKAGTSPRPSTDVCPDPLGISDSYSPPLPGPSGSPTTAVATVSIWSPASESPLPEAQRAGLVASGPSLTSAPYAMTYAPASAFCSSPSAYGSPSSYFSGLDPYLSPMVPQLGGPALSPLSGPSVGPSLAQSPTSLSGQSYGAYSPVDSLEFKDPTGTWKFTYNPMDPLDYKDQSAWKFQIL
# Method in brief: as §1
# [19] = biological target: ETV1 (Homo sapiens, UniProt P50549 1-477); settings: protein: recombinant; tags: N-terminal GST; dsDNA, one strand shown
# Chain of ETV1 (P50549 whole entry): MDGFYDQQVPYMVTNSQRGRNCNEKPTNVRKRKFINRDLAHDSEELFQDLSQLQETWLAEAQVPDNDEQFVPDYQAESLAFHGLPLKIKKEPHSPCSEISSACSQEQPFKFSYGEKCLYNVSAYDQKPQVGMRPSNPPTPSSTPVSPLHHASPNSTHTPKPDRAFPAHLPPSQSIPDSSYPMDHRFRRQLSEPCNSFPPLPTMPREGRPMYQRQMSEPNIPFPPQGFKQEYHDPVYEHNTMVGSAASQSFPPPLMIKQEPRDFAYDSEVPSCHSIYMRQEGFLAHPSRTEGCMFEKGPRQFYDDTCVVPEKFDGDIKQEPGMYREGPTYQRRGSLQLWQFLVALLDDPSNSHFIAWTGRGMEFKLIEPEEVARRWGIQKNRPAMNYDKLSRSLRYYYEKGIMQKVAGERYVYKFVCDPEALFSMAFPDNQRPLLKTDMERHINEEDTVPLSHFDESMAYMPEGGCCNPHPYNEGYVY
# Method in brief: as §1
sequence,measurement,setting,value
CTTTAT,binding signal,[1],"1.19 fold enrichment (6-mer frequency, TF over GST control)"
same,binding signal,[2],"1.19 fold enrichment (6-mer frequency, TF over GST control)"
same,binding signal,[3],"1.18 fold enrichment (6-mer frequency, TF over GST control)"
same,binding signal,[4],"1.16 fold enrichment (6-mer frequency, TF over GST control)"
same,binding signal,[5],"1.17 fold enrichment (6-mer frequency, TF over GST control)"
same,binding signal,[6],"1.34 fold enrichment (6-mer frequency, TF over GST control)"
same,binding signal,[7],"1.25 fold enrichment (6-mer frequency, TF over GST control)"
same,binding signal,[8],"1.19 fold enrichment (6-mer frequency, TF over GST control)"
same,binding signal,[9],"1.25 fold enrichment (6-mer frequency, TF over GST control)"
same,binding signal,[10],"1.17 fold enrichment (6-mer frequency, TF over GST control)"
same,binding signal,[11],"1.21 fold enrichment (6-mer frequency, TF over GST control)"
same,binding signal,[12],"1.23 fold enrichment (6-mer frequency, TF over GST control)"
same,binding signal,[13],"1.21 fold enrichment (6-mer frequency, TF over GST control)"
same,binding signal,[14],"1.19 fold enrichment (6-mer frequency, TF over GST control)"
same,binding signal,[15],"1.29 fold enrichment (6-mer frequency, TF over GST control)"
same,binding signal,[16],"1.29 fold enrichment (6-mer frequency, TF over GST control)"
same,binding signal,[17],"1.21 fold enrichment (6-mer frequency, TF over GST control)"
same,binding signal,[18],"1.65 fold enrichment (6-mer frequency, TF over GST control)"
same,binding signal,[19],"1.22 fold enrichment (6-mer frequency, TF over GST control)"
